Measured values from PubChem BioAssay (NCI).
Compounds without any hit were thinned out: in the full panel of roughly 83,000, 20% have a hit.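 96-well plates, one dose, 48 hours. Percent growth reported; active if below 10.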 Values without a mark were called inactive. The source made the active and inactive calls.

How the values were obtained:
Test in all cases: NCI-60 one-dose screen, 48 h (100 = growth as untreated, 0 = no growth, -100 = all killed)
HCT-15 colon = conditions: 10 µM unless noted
SNB-75 CNS = conditions: 10 µM
SNB-19 CNS = conditions: 10 µM unless noted
U251 CNS = conditions: 10 µM unless noted
PC-3 prostate = conditions: 10 µM unless noted
SK-MEL-5 melanoma = conditions: 10 µM unless noted
UACC-62 melanoma = conditions: 10 µM unless noted
LOX IMVI melanoma = conditions: 10 µM unless noted
SK-MEL-28 melanoma = conditions: 10 µM unless noted
HT29 colon = conditions: 10 µM unless noted

SMILES	growth (HCT-15 colon)	growth (SNB-75 CNS)	growth (SNB-19 CNS)	growth (U251 CNS)	growth (PC-3 prostate)	growth (SK-MEL-5 melanoma)	growth (UACC-62 melanoma)	growth (LOX IMVI melanoma)	growth (SK-MEL-28 melanoma)	growth (HT29 colon)
C=C(C)[C@@H]1C[C@H](O)Cc2cc(F)ccc2N1	100%	87.5%	104%	92.7%	91.6%	99.3%	95.6%	87.1%	103%	–
C=C[C@@H]1C[C@H](O)Cc2c(C)cc(C)cc2N1	101%	93.6%	109%	97.3%	88.6%	96.2%	98.2%	77.6%	102%	–
COc1ccc(C2C=C(c3ccc(N)cc3)N=C3SC=CN32)cc1OC (centres undefined)	101%	–	–	98.5%	91.4%	103%	112%	105%	113%	103%
COc1ccc(CN2CCc3c(Sc4ccccc4)nc(N)nc3C2=O)c(OC)c1	66.8%	66.5%	82%	72.3%	52.1%	51.1%	52.5%	71.3%	90.9%	–
CN(C)c1nc2c(N)ncnc2n1C1OC(CO)C(O)C1O (centres undefined)	104%	111%	107%	110%	94.2%	108%	99.1%	104%	122%	–
C=C(C)[C@@H]1C[C@@H]2Cc3cc(Cl)ccc3N1O2	97.9%	99.2%	105%	94.5%	96.5%	95.8%	94.9%	99.3%	108%	–
CN(C)c1ncnc2c1ccn2C1OC(CO)C(O)C1O (centres undefined)	14.3%	27%	73.8%	97%	13%	89.5%	93.4%	3.02% (active)	82.5%	–
Cn1ncc2c(Sc3ccc(Cl)cc3)ncnc21	97%	86.7%	81.6%	81.9%	78.1%	90.1%	87.9%	78.3%	102%	–
CCC(C)/C(=C\C#N)NCCCN/C(=C/C#N)C(C)CC (centres undefined)	97%	92.1%	109%	104%	89.4%	108%	104%	93.7%	111%	–
NNc1cccc(/C=C/c2ccccc2)cc1=O	33%	81.3%	67.7%	48.5%	61.3%	62.6%	54.5%	33.4%	81.9%	–
COc1ccc(C(=O)n2nc(/C=C/c3ccc(O)c(OC)c3)cc2/C=C/c2ccc(O)c(OC)c2)cc1	5.59% (active)	-16% (active)	12.8%	0.801% (active)	-9.28% (active)	-13.3% (active)	-0.825% (active)	4.5% (active)	-8.32% (active)	–
CO[C@H]1NC(=O)N(S(=O)(=O)c2ccc(Cl)cc2)[C@@H]1OC	102%	93.6%	103%	101%	97.3%	108%	100%	105%	106%	–
CCCCCCCCCCCCCCCCNC(=O)OC(C)C	55.9%	64%	95.5%	14.1%	-16.9% (active)	91%	81.7%	-2.25% (active)	95.9%	–
CCOC(=O)C1CCNC(=O)C1=O (centres undefined)	111%	101%	101%	111%	105%	101%	101%	97.8%	112%	–
Cc1ccc(S(=O)(=O)C2=C3C(=C(c4ccccc4)c4ccccc43)CN(S(=O)(=O)c3ccc(C)cc3)C2)cc1	39%	56.1%	82.1%	38.4%	30.1%	81.9%	36.9%	-76.5% (active)	88%	–
Nc1cccc(Cl)c1N	96.5%	76.9%	116%	110%	90.8%	104%	108%	86.6%	119%	–
COc1ccc(C(=O)c2cc(OC)c3c(c2)OCO3)cc1O	19.1%	30.6%	41%	27.9%	29.4%	-52% (active)	43.6%	26.7%	65.6%	–
O=c1cc/c(=N\Nc2ccccc2)c(=O)/c1=N/Nc1ccccc1	104%	106%	111%	104%	63.6%	87%	101%	89%	103%	–
COc1cc(/C=C/C(=O)c2ccc(Nc3ncnc4cc(OC)c(OC)cc34)cc2)cc(OC)c1	97.8%	96.1%	94.9%	72.3%	78%	109%	99.9%	88.3%	114%	–

SMILES	growth (HCT-15 colon)	growth (SNB-75 CNS)	growth (SNB-19 CNS)	growth (U251 CNS)	growth (PC-3 prostate)	growth (SK-MEL-5 melanoma)	growth (UACC-62 melanoma)	growth (LOX IMVI melanoma)	growth (SK-MEL-28 melanoma)	growth (HT29 colon)
COc1ccc(S(=O)(=O)n2ccc(-c3ccc4c(c3)CCC(C)(C)O4)n2)cc1OC	71.9%	84.6%	87.4%	79.5%	69.5%	28.2%	63.9%	76.7%	91%	–
O=c1cc(Cc2ccc([N+](=O)[O-])cc2)[nH]c(=O)[nH]1	96.6%	94.4%	97%	103%	92.6%	109%	99.9%	103%	114%	–
O=c1[nH]c(-c2ccccc2)nc(CN2CCCCC2)c1O	113%	96.3%	97.3%	103%	105%	111%	98.6%	97.4%	111%	–
CN(C)CCCC(C#N)c1ccccc1 (centres undefined)	103%	88.5%	103%	105%	99.1%	108%	102%	103%	119%	–
CC1CCC(C)N(C)C1 (centres undefined)	117%	89.7%	98.6%	107%	87.5%	107%	99.7%	95.9%	107%	–
Cc1ccc(S(=O)(=O)n2cc(C(=O)C(=O)N3CCOCC3)c3ccccc32)cc1	96.6%	104%	99.5%	93.8%	67.5%	88.1%	68.1%	83.9%	117%	–
C[n+]1c(/C=C/c2c(O)ccc3ccccc23)ccc2ccccc21	21.6%	49.9%	41.7%	17.3%	25.4%	36%	44.6%	-65.1% (active)	66.6%	–
NC(N)=Nc1nc2ccccc2o1	105%	111%	99.7%	101%	57.6%	93.8%	104%	95.5%	95.5%	–
O=C(CSC1CCc2ccccc21)N/N=C/c1ccccc1O (centres undefined)	33.6%	71.7%	60.5%	48.7%	50.6%	47.7%	36.4%	40.4%	57.2%	–
COc1ccccc1CNCCCN1C(=O)c2ccc3c4c(ccc(c24)C1=O)C(=O)N(CCCNCCCCNCCCN)C3=O	-32.1% (active)	-79.7% (active)	-31.1% (active)	-51.8% (active)	-1.44% (active)	-99.3% (active)	-52% (active)	1.41% (active)	-75.7% (active)	–
O=C(Oc1ccccc1[N+](=O)[O-])C1CCCN1C(=O)OCc1ccccc1 (centres undefined)	101%	99%	103%	96.8%	97.3%	101%	109%	84.2%	102%	–
CCCCCCCCCCCC(=O)NCCC[N+](C)(C)CC(=O)[O-]	100%	93.4%	88.3%	72.2%	31.8%	95.6%	78%	79.8%	99%	–
O=[N+]([O-])c1cc(S(=O)(=O)Oc2ccccc2)ccc1Cl	40.5%	52.2%	30.6%	0.0855% (active)	25.5%	6.43% (active)	65.8%	-80.1% (active)	-18% (active)	–
COc1ccc2c(c1)NC1=C(C(=O)OC1)C2c1cc(OC)c2c(c1)OCO2 (centres undefined)	16.5%	53.6%	37.3%	21.1%	24.3%	-55.1% (active)	50.8%	19%	66.9%	–
N#C/C(=C1C=C/C(=N/O)C(Cl)=C/1)c1ccc(Cl)cc1	83%	89%	93.6%	46.4%	22.2%	93.5%	58.3%	7.65% (active)	101%	–
CC1=C(C#N)C(=O)NC(C)C1 (centres undefined)	101%	111%	103%	105%	94.9%	105%	104%	90.4%	101%	–
COc1ccc(CCNC2=CC(=O)CCC2)cc1OC	108%	92.9%	105%	107%	93%	101%	109%	96.3%	111%	–
COc1cc(Cn2cc3c(c2)-c2oncc2CC3)cc(OC)c1OC	16.3%	45.5%	34.9%	17.2%	38.4%	-36% (active)	41.9%	9.46% (active)	59.9%	–
O=C1C(Cl)=C(Nc2ccccn2)C(=O)c2ccccc21	43.5%	62.1%	93.2%	42.2%	63.6%	-84.2% (active)	1.2% (active)	14.5%	34.8%	–

SMILES	growth (HCT-15 colon)	growth (SNB-75 CNS)	growth (SNB-19 CNS)	growth (U251 CNS)	growth (PC-3 prostate)	growth (SK-MEL-5 melanoma)	growth (UACC-62 melanoma)	growth (LOX IMVI melanoma)	growth (SK-MEL-28 melanoma)	growth (HT29 colon)
O=S(=O)(CC(O)(c1ccccc1)c1ccccc1)CC(O)(c1ccccc1)c1ccccc1	96.4%	58.4%	83.2%	70.7%	80.4%	88.6%	93.7%	76%	86%	–
COC(=O)C1CCCN1C(=O)[C@@H]1CCCN1C(=O)[C@H](Cc1c[nH]c2ccccc12)NC(=S)Nc1cc(C(F)(F)F)cc(C(F)(F)F)c1 (some centres undefined)	40%	55.1%	49.7%	35.9%	20.4%	58.1%	63.6%	36.1%	80.9%	–
C/C(=C\c1ccc(OCC(=O)O)c(Cl)c1Cl)[N+](=O)[O-]	97.4%	103%	115%	96.4%	92%	109%	114%	92.1%	118%	–
C=C[C@@H]1C[C@H](O)Cc2ccccc2N1	103%	102%	108%	99.1%	106%	110%	102%	104%	112%	–
COc1cc(/C=C/c2cc(/C=C/c3ccc(O)c(OC)c3)n(C(N)=O)n2)ccc1O	4.33% (active)	-40.9% (active)	4.95% (active)	-10.9% (active)	-23.5% (active)	-33% (active)	-47.2% (active)	1.48% (active)	-24.6% (active)	–
COc1cc(C2CC(c3ccc4c(c3)OCO4)=NN2C(C)=O)cc(OC)c1OC (centres undefined)	40.4%	-12.1% (active)	47.6%	28.2%	43.8%	11.7%	46.2%	35.7%	52.7%	–
COc1ccc2c(c1)cn1c3ccc(OC)cc3[nH]c(=O)c21	-84.4% (active)	59.1%	12.3%	-90.3% (active)	-72.7% (active)	4.14% (active)	29.9%	-79.5% (active)	61%	–
O=C1CCCCC1(c1ccccc1)c1ccccc1	91.3%	88.8%	100%	108%	–	99.1%	99.7%	94%	95.6%	–
COc1cc(C2CC(c3ccc4c(c3)OCO4)=NN2C=O)cc(OC)c1OC (centres undefined)	33.5%	-13.5% (active)	42.8%	32%	47.9%	17.2%	40.9%	34.5%	50.6%	–
C=C(C)[C@@H]1C[C@@H]2Cc3cc(F)ccc3N1O2	92.9%	95.9%	105%	–	95%	95.3%	95%	94.6%	107%	–
O=C([O][Sn]([O]C(=O)c1ccccn1)([c]1ccccc1)[c]1ccccc1)c1ccccn1	81.7%	49.3%	105%	86.3%	93.1%	84.3%	83%	50.6%	98.1%	–
COc1ccc(C(=O)NC(=O)Nc2cc3c(cc2F)/C(=C/c2[nH]c(C)c(CCC(=O)O)c2C)C(=O)N3)c(F)c1	28%	9.65% (active)	20%	9.72% (active)	22.6%	59.6%	31.3%	38.5%	44.4%	–
CNc1ccc(Br)c2c1C(=O)c1ccccc1C2=O	98.2%	96.7%	110%	103%	94.5%	110%	95.8%	102%	115%	–
CNC(=S)NNC(=O)C1CC1	105%	96.5%	106%	109%	102%	105%	111%	99.9%	113%	–
Nc1nc(=O)c2ccccc2s1	101%	94.1%	104%	111%	99.4%	116%	97.2%	104%	121%	–
CC(C)(C)OC(=O)NCCc1ccc(N=C=S)cc1	55.9%	42.4%	84.7%	75.4%	66.3%	86.1%	54.8%	56%	69%	–
CCN(CC)CCOc1ccc(Cl)c(C)c1	104%	93.4%	101%	107%	101%	–	104%	101%	107%	–
CC(=O)Nc1scc[n+]1Cc1ccccc1	101%	106%	110%	106%	94.2%	117%	114%	87.9%	109%	–
C=C1CCC2C3(C)COC(c4ccc(N(C)C)cc4)OC3CCC2(C)C1C/C=C1/C(=O)OCC1O (centres undefined)	57.6%	73.8%	85.9%	51.1%	9.17% (active)	60.7%	63.1%	11.9%	94.9%	–
